Common to all, as to assay: growth (OD600 after 10 h); higher = more growth (less inhibition)
The subject of test [1] is E. coli TESEC Alr+ wild-type control. The settings on record: compound 0.1 mM; raw OD600 reference: median of DMSO wells 0.241, cell-free background 0.041. How it is done: (§1)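 TESEC Mtb Alr E. coli, or the Alr+ wild-type control, in 384-well plates with Prestwick library compounds at 0.1 mM and 1% DMSO, across arabinose induction levels of 1E3 to 1E7 nM. Growth is read as OD600 after 10 h at 37 °C in triplicate biological replicates.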

Test [2] has as its system E. coli TESEC Mtb Alr. The settings on record: compound 0.1 mM. How it is done:
as §1

Another test relates to E. coli TESEC Mtb Asd. Conditions: compound 0.1 mM. As to the method:
(§2)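 TESEC E. coli strains in which the native enzyme is deleted and replaced by arabinose-inducible Mtb Asd, DapB, CysH or TrpD, each grown in its selective medium. Strains were screened against the Prestwick library at 0.1 mM and 1% DMSO in 384-well format at low and high arabinose induction. Growth is read as OD600 after 10 h in triplicate.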

The test system of a further test is E. coli TESEC Mtb DapB. The settings on record: compound 0.1 mM. As to the method:
as §2

Test [3] concerns E. coli TESEC Alr+ wild-type control. The settings on record: compound 0.1 mM; raw OD600 reference: median of DMSO wells 0.49, cell-free background 0.052. As to the method: (§3)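 TESEC Mtb Alr E. coli (ΔaraC ΔtolC ΔentC Δalr ΔdadX, arabinose-inducible Mtb Alr) or the Alr+ wild-type control strain, grown in defined M9-fructose medium without D-alanine in 96-well plates with Prestwick library compounds at 0.1 mM and 1% DMSO. Low Alr induction is 0.1 µM arabinose and high induction is 10 mM arabinose.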

Test [4] has as its system E. coli TESEC Mtb Alr. The settings on record: compound 0.1 mM. As to the method: as §3
The source holds these as a separate data set.

[5] abbreviates: arabinose 1000 nM, raw OD600 reference: median of DMSO wells 0.294, cell-free background 0.041.
Setting [6] is: arabinose 10000 nM, raw OD600 reference: median of DMSO wells 0.264, cell-free background 0.041.
The mark [7] stands for this setting: arabinose 100000 nM, raw OD600 reference: median of DMSO wells 0.201, cell-free background 0.041.
The mark [8] stands for this setting: arabinose 1000000 nM, raw OD600 reference: median of DMSO wells 0.193, cell-free background 0.041.
[9] abbreviates: arabinose 10000000 nM, raw OD600 reference: median of DMSO wells 0.146, cell-free background 0.041.
The mark [10] stands for this setting: arabinose induction (level): High, raw OD600 reference: median of DMSO wells 0.331, cell-free background 0.041.
Setting [11] is: arabinose induction (level): Low, raw OD600 reference: median of DMSO wells 0.417, cell-free background 0.041.
Setting [12] is: arabinose induction (level): High, raw OD600 reference: median of DMSO wells […], cell-free background 0.041.
Where [13] appears, read: arabinose induction (level): Low, raw OD600 reference: median of DMSO wells 0.227, cell-free background 0.041.
Where [14] appears, read: arabinose 100 nM, raw OD600 reference: median of DMSO wells 0.413, cell-free background 0.052.
Where [15] appears, read: arabinose 10000000 nM, raw OD600 reference: median of DMSO wells […], cell-free background 0.052.

For seven compounds, growth results are on record in the supplement of paper PMC9262897, “Low-cost anti-mycobacterial drug discovery using engineered E. coli” (Nature Communications, 2022).

Where a name gives a salt, the structure may show the parent alone. ± gives the standard deviation of the averaged measurements.

With `CC(=O)[C@H]1CC[C@H]2[C@@H]3C[C@H](C)C4=CC(=O)CC[C@]4(C)[C@H]3[C@@H](O)C[C@]12C` [Medrysone], the growth worked out at 0.122 ± 0.0039 in test [1]; 0.162 ± 0.0096 with E. coli TESEC Mtb Alr [2] (setting [5]); 0.2463 ± 0.002 in the test on E. coli TESEC Mtb Alr [2] (setting [6]); 0.1231 ± 0.00055 with E. coli TESEC Mtb Alr [2] (setting [7]); 0.112 ± 0.003 in the test with E. coli TESEC Mtb Alr [2] (setting [8]); 0.138 ± 0.0029 in the test with E. coli TESEC Mtb Alr [2] (setting [9]). For the same compound, the growth in the test with E. coli TESEC Mtb Asd (setting [10]) was 0.217 ± 0.02; in the test with E. coli TESEC Mtb Asd (setting [11]), 0.385 ± 0.041; in the test with E. coli TESEC Mtb DapB (setting [12]), 0.179 ± 0.018; with E. coli TESEC Mtb DapB (setting [13]) it was 0.18 ± 0.0064; in test [3], 0.457 ± 0.067; in the test on E. coli TESEC Mtb Alr [4] (setting [14]), 0.399 ± 0.0044. Also, the growth in the test with E. coli TESEC Mtb Alr [4] (setting [15]) was found to be 0.213 ± 0.018.
With `NC12CC3CC(CC(C3)C1)C2` [Adamantamine fumarate], the growth in test [1] turned out to be 0.253 ± 0.0038; in the test with E. coli TESEC Mtb Alr [2] (setting [5]), 0.299 ± 0.0054; in the test with E. coli TESEC Mtb Alr [2] (setting [6]), 0.271 ± 0.005; in the test with E. coli TESEC Mtb Alr [2] (setting [7]), 0.248 ± 0.034; in the test on E. coli TESEC Mtb Alr [2] (setting [8]), 0.209 ± 0.014; in the test on E. coli TESEC Mtb Alr [2] (setting [9]), 0.145 ± 0.0061. The growth in the test with E. coli TESEC Mtb Asd (setting [10]) amounted to 0.353 ± 0.052; in the test with E. coli TESEC Mtb Asd (setting [11]), 0.457 ± 0.0081; with E. coli TESEC Mtb DapB (setting [12]), 0.2 ± 0.0046; in the test with E. coli TESEC Mtb DapB (setting [13]) it was 0.214 ± 0.0073; in test [3], 0.469 ± 0.056; in the test on E. coli TESEC Mtb Alr [4] (setting [14]), 0.407 ± 0.0076. Besides, in the test on E. coli TESEC Mtb Alr [4] (setting [15]), the growth came to 0.368 ± 0.026.
For the compound `OCC(O)CN1CCN(c2ccccc2)CC1` (racemic) [Dropropizine (R,S)], the growth in test [1] turned out to be 0.241 ± 0.0033; in the test with E. coli TESEC Mtb Alr [2] (setting [5]) it was 0.283 ± 0.018; in the test on E. coli TESEC Mtb Alr [2] (setting [6]), 0.255 ± 0.0087; in the test with E. coli TESEC Mtb Alr [2] (setting [7]) it was 0.228 ± 0.014; in the test on E. coli TESEC Mtb Alr [2] (setting [8]) it was 0.174 ± 0.0046; with E. coli TESEC Mtb Alr [2] (setting [9]) it was 0.144 ± 0.0086. For the same compound, the growth with E. coli TESEC Mtb Asd (setting [10]) worked out at 0.364 ± 0.032; in the test with E. coli TESEC Mtb Asd (setting [11]), 0.424 ± 0.03; in the test with E. coli TESEC Mtb DapB (setting [12]) it was 0.2 ± 0.025; in the test on E. coli TESEC Mtb DapB (setting [13]), 0.248 ± 0.026; in test [3], 0.431 ± 0.04; with E. coli TESEC Mtb Alr [4] (setting [14]), 0.404 ± 0.014. In the test on E. coli TESEC Mtb Alr [4] (setting [15]), this compound displayed a growth of 0.361 ± 0.022.
Consider `C[C@@H]1CN(c2c(F)c(N)c3c(=O)c(C(=O)O)cn(C4CC4)c3c2F)C[C@H](C)N1` [Sparfloxacin], for which the growth turned out to be 0.0414 ± 0.0019 in test [1]; 0.0409 ± 0.0011 in the test on E. coli TESEC Mtb Alr [2] (setting [5]); 0.0398 ± 0.0002 with E. coli TESEC Mtb Alr [2] (setting [6]); 0.0433 ± 0.0046 with E. coli TESEC Mtb Alr [2] (setting [7]); 0.04 ± 0.00078 in the test on E. coli TESEC Mtb Alr [2] (setting [8]); 0.04067 ± 0.00038 in the test on E. coli TESEC Mtb Alr [2] (setting [9]). Moreover, the growth in the test on E. coli TESEC Mtb Asd (setting [10]) turned out to be 0.04863 ± 0.0004; in the test with E. coli TESEC Mtb Asd (setting [11]) it was 0.0462 ± 0.0031; in the test with E. coli TESEC Mtb DapB (setting [12]), 0.0488 ± 0.00061; in the test with E. coli TESEC Mtb DapB (setting [13]), 0.04823 ± 0.00038; in test [3] it was 0.0553 ± 0.0029; with E. coli TESEC Mtb Alr [4] (setting [14]), 0.0536 ± 0.0018. In addition, in the test on E. coli TESEC Mtb Alr [4] (setting [15]), the growth stood at 0.051 ± 0.00046.
For `Nc1nc2n[nH]nc2c(=O)[nH]1` [Azaguanine-8], the growth is 0.21 ± 0.0092 in test [1]; 0.241 ± 0.0083 with E. coli TESEC Mtb Alr [2] (setting [5]); 0.194 ± 0.0047 in the test on E. coli TESEC Mtb Alr [2] (setting [6]); 0.239 ± 0.0079 with E. coli TESEC Mtb Alr [2] (setting [7]); 0.143 ± 0.0028 in the test on E. coli TESEC Mtb Alr [2] (setting [8]); 0.132 ± 0.009 with E. coli TESEC Mtb Alr [2] (setting [9]). Moreover, the growth in the test on E. coli TESEC Mtb Asd (setting [10]) turned out to be 0.397 ± 0.01; with E. coli TESEC Mtb Asd (setting [11]), 0.42 ± 0.044; in the test on E. coli TESEC Mtb DapB (setting [12]), 0.235 ± 0.032; with E. coli TESEC Mtb DapB (setting [13]) it was 0.26 ± 0.084; in test [3], 0.3656 ± 0.0032; with E. coli TESEC Mtb Alr [4] (setting [14]) it was 0.409 ± 0.026. For the same compound, the growth with E. coli TESEC Mtb Alr [4] (setting [15]) worked out at 0.245 ± 0.16.
Take `CCCCC1C(=O)N(c2ccccc2)N(c2ccc(O)cc2)C1=O` (stereo unspecified) [Oxyphenbutazone]: the growth turned out to be 0.2 ± 0.01 in test [1]; 0.255 ± 0.0043 in the test with E. coli TESEC Mtb Alr [2] (setting [5]); 0.262 ± 0.0047 with E. coli TESEC Mtb Alr [2] (setting [6]); 0.211 ± 0.027 in the test on E. coli TESEC Mtb Alr [2] (setting [7]); 0.124 ± 0.0071 in the test with E. coli TESEC Mtb Alr [2] (setting [8]); 0.129 ± 0.004 in the test on E. coli TESEC Mtb Alr [2] (setting [9]). The growth came to 0.366 ± 0.025 in the test with E. coli TESEC Mtb Asd (setting [10]); 0.384 ± 0.047 in the test on E. coli TESEC Mtb Asd (setting [11]); 0.204 ± 0.019 in the test with E. coli TESEC Mtb DapB (setting [12]); 0.229 ± 0.044 in the test on E. coli TESEC Mtb DapB (setting [13]); 0.436 ± 0.036 in test [3]; 0.415 ± 0.0059 with E. coli TESEC Mtb Alr [4] (setting [14]). This compound came in with a growth in the test with E. coli TESEC Mtb Alr [4] (setting [15]) of 0.28 ± 0.0025.
With `CO[C@@]1(NC(=O)Cc2cccs2)C(=O)N2C(C(=O)O)=C(COC(N)=O)CS[C@@H]21` [Cefoxitin sodium salt], the growth in test [1] came out at 0.0397 ± 0.00092; in the test on E. coli TESEC Mtb Alr [2] (setting [5]) it was 0.0385 ± 0.0017; in the test with E. coli TESEC Mtb Alr [2] (setting [6]), 0.0398 ± 0.0004; with E. coli TESEC Mtb Alr [2] (setting [7]) it was 0.0383 ± 0.0013; with E. coli TESEC Mtb Alr [2] (setting [8]), 0.03983 ± 0.00029; with E. coli TESEC Mtb Alr [2] (setting [9]), 0.0389 ± 0.00036. Moreover, the growth turned out to be 0.0597 ± 0.0059 in the test on E. coli TESEC Mtb Asd (setting [10]); 0.0593 ± 0.014 in the test on E. coli TESEC Mtb Asd (setting [11]); 0.0512 ± 0.0019 in the test with E. coli TESEC Mtb DapB (setting [12]); 0.0492 ± 0.0059 in the test with E. coli TESEC Mtb DapB (setting [13]); 0.0458 ± 0.00061 in test [3]; 0.0456 ± 0.00026 in the test with E. coli TESEC Mtb Alr [4] (setting [14]). In the test on E. coli TESEC Mtb Alr [4] (setting [15]), the growth came out at 0.052 ± 0.0013.
